SMILES strings stand for the structures. Values joined by “and” are separate entries in the source; they are usually repeats but may differ in a detail not shown here. Equal values may be shown once. Records with an inconclusive call do not appear. Unmarked numbers belong to inactive results. Active and inactive are the calls of the source. Calls follow the shape of the dose curve; as a rule, active = well fitted cell-killing curve with a large enough effect; inconclusive = small, poorly fitted or top-dose-only effect; inactive = flat fitted curve, though single readings scatter.

The results in this text go back to PubChem BioAssay (NCATS).
% is scaled to controls: 0 for no effect and ±100 for the full control effect; potency is read from the fitted curve at half-maximal effect.

The nature of the experiment: qHTS of pediatric cancer cell lines to identify multiple opportunities for drug repurposing: Primary screen for TC32 cells (AID 1347089). Also: nearly all actives have a fitted effect of over 60% in size. The following applies: TC32 Ewing sarcoma viability, CellTiter-Glo luminescence, 48 h; series mostly up to 45.8 µM; activity change, negative = cytotoxic: at the top concentration. The method, boiled down: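 TC32 cells, 500-1,000/well in growth medium, compound-treated 48 h at 37 °C; viability from CellTiter-Glo luminescence. Primary screen: MIPE 11-point (0.78 nM–46 µM final), NPC 8-point (0.59 nM–46 µM final); confirmatory at 11-point dilutions.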
(In qHTS, concentration-response curves come from the screen itself.)
On to `O=c1c(O)c(-c2cc(O)c(O)c(O)c2)oc2cc(O)cc(O)c12`, for which the “activity change, negative = cytotoxic” value was 8.11%.

`Nc1ccn([C@@H]2O[C@H](CO)[C@@H](O)C2O)c(=O)n1` (stereo not given in full): the “activity change, negative = cytotoxic” value is 11.4%.

On to `O=C(O)c1cccnc1Nc1cccc(C(F)(F)F)c1`, for which the Potency result is “inactive”.

In the case of `CNC[C@H](O)c1ccc(O)c(O)c1`, the Potency entry is “inactive”.

Turning to `OC(CN1CCN(c2cccc(Cl)c2)CC1)C(c1ccccc1)c1ccccc1` (stereo not given), the “activity change, negative = cytotoxic” value is 11.4%.

Take `O=C(CCc1ccc(O)cc1)c1c(O)cc(O)cc1O`: the “activity change, negative = cytotoxic” value was 6.97%.

With `O=C1NC(=O)C(c2ccccc2[N+](=O)[O-])=C1Nc1ccc(O)c(Cl)c1`, the “activity change, negative = cytotoxic” value is -0.239%.

On to `Cc1cc(O)c2c(c1)C(=O)c1cc(O)cc(O)c1C2=O`, for which the “activity change, negative = cytotoxic” value was 9.67%.

For `COc1cc2nc(N3CCN(C(=O)C4CCCO4)CC3)nc(N)c2cc1OC` (stereo not given), the Potency result was “inactive”.

As to `C[C@@H](N)C1CCC(C(=O)Nc2ccncc2)CC1` (stereo not given in full), the “activity change, negative = cytotoxic” value was 24.2%.

As to `CN(C)CCCC1(c2ccc(F)cc2)OCc2cc(C#N)ccc21` (stereo not given), the “activity change, negative = cytotoxic” value was -1.64%.

Regarding `O=c1c(O)c(-c2ccc(O)cc2O)oc2cc(O)cc(O)c12`, the “activity change, negative = cytotoxic” value was 3.76%.

Regarding `CCOC(=O)C1=C(O)C(=O)N(Cc2ccccc2)C1`, the “activity change, negative = cytotoxic” value was 11.5%.

In the case of `COc1cc2c(cc1OC)C1CC(=O)C(CC(C)C)CN1CC2` (stereo not given), the “activity change, negative = cytotoxic” value is 11.3%.

Turning to `Clc1ccc2c(N3CCN(CCCN4CCN(c5ccnc6cc(Cl)ccc56)CC4)CC3)ccnc2c1`, the “activity change, negative = cytotoxic” value is 11.3% [at 16 µM].

Regarding `CC(C)c1ccc2c(c1)c(SC(C)(C)C)c(CC(C)(C)C(=O)O)n2Cc1ccc(Cl)cc1`, the “activity change, negative = cytotoxic” value is 0.153%.

On to `NCCCCNCCCN`, for which the “activity change, negative = cytotoxic” value is 13%.

Consider `NC(=NCc1ccccc1)NC(=O)c1nc(Cl)c(N)nc1N`, for which the “activity change, negative = cytotoxic” value is 18.2%.

For `Oc1ccc2ccccc2c1SSc1c(O)ccc2ccccc12`, the “activity change, negative = cytotoxic” value was 2.54%.

On to `CC1(C)C(=O)N(CCN2CCC(C(=O)c3ccc(F)cc3)CC2)c2ccccc21`, for which the “activity change, negative = cytotoxic” value is 4.01%.

Turning to `Cc1cccc(-c2[nH]ncc2-c2ccc3ncccc3n2)n1`, the “activity change, negative = cytotoxic” value was 7.47%.

In the case of `O=C1c2c(O)cc(O)cc2OC(c2ccc(O)c(O)c2)C1O` (stereo not given), the “activity change, negative = cytotoxic” value is 17.2%.

With `c1cnc2cc3c(cc2n1)C1CNCC3C1`, the “activity change, negative = cytotoxic” value is -0.168%.

On to `Cc1c(OCC(F)(F)F)ccnc1CS(=O)c1nc2ccccc2[nH]1` (stereo not given), for which the Potency entry was “inactive”.

`CC1(C)NC(=O)N(c2ccc([N+](=O)[O-])c(C(F)(F)F)c2)C1=O`: the Potency result is “inactive”.

For the molecule `CC(=O)O[C@H]1C(=O)[C@@]2(C)C([C@H](OC(=O)c3ccccc3)[C@]3(O)C[C@H](OC(=O)[C@H](O)[C@@H](NC(=O)c4ccccc4)c4ccccc4)C(C)=C1C3(C)C)[C@]1(OC(C)=O)CO[C@@H]1C[C@@H]2O` (stereo not given in full), the Potency is 1.7 nM (active).

As for `O=C1c2ccccc2-c2n[nH]c3cccc1c23`, the “activity change, negative = cytotoxic” value was -12.2%.

`O=C(c1ccccc1)c1ccc2n1CCC2C(=O)O` (stereo not given): the Potency entry is “inactive”.

In the case of `COc1ccccc1N1CCN(CCN(C(=O)C2CCCCC2)c2ccccn2)CC1`, the “activity change, negative = cytotoxic” value is 17.2%.

Take `COc1ccc2cc([C@H](C)C(=O)O)ccc2c1`: the Potency result is “inactive”.

For `Nc1nc(OCc2ccccc2)c2[nH]cnc2n1`, the “activity change, negative = cytotoxic” value is 9.39%.

On to `CCN(CC)C(=S)SSC(=S)N(CC)CC`, for which the Potency is 989 nM (active) and 4.19 µM (active).

On to `O=c1ccc2ccc(O)c(O)c2o1`, for which the “activity change, negative = cytotoxic” value was 9.25%.

Consider `Cc1cccc(C#Cc2ccccc2)n1`, for which the “activity change, negative = cytotoxic” value is 0.988%.

In the case of `CCOC(=O)C(C)Oc1cccc2c(=O)n(CC(=O)Nc3ccc4c(c3)OCCO4)ccc12` (stereo not given), the “activity change, negative = cytotoxic” value is 14.5%.
